The values below come from PubChem BioAssay (NCATS).

Test [1] deals with Lysosomal acid glucosylceramidase (Homo sapiens) (UniProt P04062). The test is described as follows: Glucocerebrosidase-p2 (AID 348; in the data active means potency below about 10 µM; further: potency means the concentration at half of the fitted maximal effect). The following applies: purified GBA, blue fluorogenic substrate, 40 min. The procedure, abridged: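 Compounds titrated from 0.6 nM upwards against 0.2 nM enzyme in pH 5.9 citric acid/KH2PO4, taurocholate, tween-20; blue fluorogenic substrate 80 uM, 40 min room temperature, stopped and read Ex 365/Em 440 for AC50.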

A short description of test [2]: AP1 Signaling Pathway (AID 357; active means well fitted curve in either direction with a large enough effect, not every such curve was filed as active; further: on the % scale 0 is the no-effect control and ±100 the full control effect). To be noted: ME-180 AP-1-bla reporter, EGF-induced, beta-lactamase ratio, 5 h; at 7.69 µM (top of the series) unless noted. The procedure, abridged:
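ME-180 cells with beta-lactamase reporter under AP-1 response element, stimulated with EC50 EGF; compounds tested in titration series, 5 h at 37 °C. CCF4 substrate added 2.5 h at room temperature; 460/530 nm emission ratio gave %activity and AC50.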

Test [3] concerns the target Cytochrome P450 1A2 (Homo sapiens) (UniProt P05177). The test is described as follows: p450-cyp1a2 (AID 410; calls by dose curve; further: potency means the concentration at half of the fitted maximal effect). The following applies: recombinant CYP1A2, luciferin-ME demethylation, luminescence; series mostly up to 57 µM. The procedure, abridged: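 20nM CYP1A2 with 100uM Luciferin-ME (at Km) in 100mM KPO4; compound preincubated 10 min, NADPH regeneration added, 60 min at room temperature. Luciferin quantified by luminescence after detection reagent; normalized to 57 uM furafylline.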

Test [4] is described as follows: NFAT Signaling Pathway (AID 444; active means well fitted curve in either direction with a large enough effect, not every such curve was filed as active;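 further: carbachol stimulus at about its EC50 of 1 µM final; on the % scale 0 is the no-effect control and ±100 the full control effect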). The following applies: Jurkat NFAT-bla M1, carbachol, beta-lactamase ratio, 5 h; at 7.69 µM (top of the series) unless noted. The procedure, abridged: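 Jurkat cells with NFAT-driven β-lactamase reporter and co-expressed M1 receptor, stimulated with carbachol (final 1 uM, ~EC50), compound titration, 5 h at 37 °C. CCF4 loaded 1 h at RT; 460/530 nm ratio gave %activity and AC50.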

Test [5] in a line: Stat Signaling Pathway (AID 446; active means well fitted curve in either direction with a large enough effect, not every such curve was filed as active;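 further: ME-180 cervical cancer cells given 40 pM IL-6 alongside compound; SIE-controlled beta-lactamase reporter measured as 460/530 nm FRET emission ratio; on the % scale 0 is the no-effect control and ±100 the full control effect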). To be noted: ME-180 (cervical carcinoma) SIE beta-lactamase reporter, IL-6 stimulated, 5 h; at 7.69 µM (top of the series) unless noted. The procedure, abridged: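 IL-6/STAT signaling read in ME-180 cells via an SIE beta-lactamase reporter. Stimulus was 40 pM IL-6 (its AC50) for 5 hrs, so both activation and inhibition register.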
For test [6], the target named is Glucocorticoid receptor (Homo sapiens) (UniProt P04150). The test is described as follows: GR-GFP Redistribution (AID 450;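 active means compounds whose dose series gives a full or clear partial fitted curve of increased nuclear translocation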; further: potency means the concentration at half of the fitted maximal effect). The following applies: U2OS GR-GFP nuclear translocation, laser cytometry, 2 h.
Test [7] has the same target. The experiment in a line: GR-EFC Redistribution (AID 451; calls by dose curve; further: potency means the concentration at half of the fitted maximal effect). To be noted: CHO-K1 GR-EFC translocation, beta-gal luminescence, 2 h. The procedure, abridged:
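CHO-K1 cells expressing nuclear EA and GR-ED fragments of b-gal; compounds titrated up to 46 uM final, 2 h at 37 C. GR nuclear translocation read as complemented b-gal luminescence after 1 h RT detection.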

The target of test [8] is Mitogen-activated protein kinase 10 (Mus musculus) (UniProt Q61831). The experiment in a line: JNK3 AlphaScreen Assay (AID 530; active means well fitted curve in either direction with a large enough effect, not every such curve was filed as active;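 further: kinase came from lysate of stimulated human HepG2 cells; signal reports phosphorylation of biotinylated GST-cJun 1-79 at Ser73 with 10 µM ATP; on the % scale 0 is the no-effect control and ±100 the full control effect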). The following applies: JNK3 lysate, c-Jun phosphorylation; series mostly up to 57.1 µM. The procedure, abridged:
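Pre-activated (IL-1β/TNFα) JNK3 in HepG2 lysates phosphorylates biotin-GST-cJun(1-79), 10 uM ATP; anti-phospho-cJun(Ser73) AlphaScreen read at room temperature, pH 7.6 Tris buffer. Compounds pre-incubated 15 min as titrations.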
A general note: Bead proximity is the source of the signal in Alpha formats.

Test [9] has as its target 3',5'-cyclic-AMP phosphodiesterase 4B (Homo sapiens) (UniProt Q07343). The test is described as follows: qHTS Assay for Inhibitors of PDE-IV (AID 607; active means well fitted activation curve with a large enough effect in the main read-out, with a control signal flat, not every such curve was filed as active; further: potency means the concentration at half of the fitted maximal effect). To be noted: HEK293 ACTOne CNG channel cells, membrane potential fluorescence; series mostly up to 22.9 µM. The procedure, abridged:
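Live HEK293 cells with a modified cyclic nucleotide-gated (CNG) channel report intracellular cAMP via membrane-potential dye fluorescence (ex 535/em 590 nm). Endogenous PDE-IV was targeted. Compounds were tested at up to 22.9 uM final; RO 20-1724 100 uM served as control.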

Test [10] concerns the target Cytochrome P450 3A4 (Homo sapiens) (UniProt P08684). The experiment in a line: qHTS Assay for Inhibitors and Substrates of Cytochrome P450 3A4 (AID 884). Further: potency means the concentration at half of the fitted maximal effect; nearly all actives have a fitted effect of over 50% in size. To be noted: recombinant CYP3A4, Luciferin-PPXE luminescence; series mostly up to 57.1 µM. The procedure, abridged:
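20 nM human CYP3A4 with 25 uM Luciferin-PPXE (at KM) in 200 mM KPO4, preincubated 10 min with compound; NADPH regeneration started a 60 min RT reaction. Luciferin detected by luminescence, normalized to 57 uM ketoconazole as full inhibition.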

For test [11] the target is unchanged. The experiment in a line: qHTS Assay for Activators of Cytochrome P450 3A4 (AID 885). Further: nearly all actives have a fitted effect of over 65% in size. The following applies: recombinant CYP3A4, Luciferin-PPXE luminescence, 60 min; series mostly up to 57.1 µM. The procedure, abridged: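 Quantitative HTS format: compounds preincubated with 20nM human CYP3A4 and Luciferin-PPXE substrate at KM, reaction started by NADPH regeneration, stopped after 60 min, luciferase luminescence read 20 min later.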
In general terms: qHTS replaces the single test concentration by a dilution series.

Test [12] addresses Dual specificity protein kinase CLK4 (Homo sapiens) (UniProt Q9HAZ1). The experiment in a line: qHTS Assay for Inhibitors of CDC-like Kinase 4 (ADP-FP Assay) (AID 1795).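 Further: recombinant human CLK4 phosphorylating RS repeat peptide at 1 µM ATP; on the % scale 0 is the no-effect control and ±100 the full control effect; nearly all actives have a fitted effect of over 60% in size.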 To be noted: Transcreener ADP fluorescence polarization; series mostly up to 50 µM. The procedure, abridged: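 Inhibition of ADP formation by 6.25 nM Clk4 is measured using 1 uM ATP and 100 uM RS repeat peptide over one hour. Produced ADP displaces a fluorescent tracer from antibody, lowering polarization.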

A short description of test [13]: Primary qHTS for small molecule stabilizers of the endoplasmic reticulum resident proteome: Secreted ER Calcium Modulated Protein (SERCaMP) assay (AID 1508630). Further: on the % scale 0 is the no-effect control and ±100 the full control effect. The following applies: SH-SY5Y GLuc-SERCaMP (Gaussia luciferase released on ER calcium loss) secretion, thapsigargin, luminescence; series mostly up to 38.4 µM. The procedure, abridged:
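GLuc-SERCaMP-expressing SH-SY5Y cells, pretreated 16 h with compound, are challenged with thapsigargin to empty ER calcium stores; after 4 h, coelenterazine is added directly to the medium and luminescence is imaged.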

Test [14] has as its target Cytochrome P450 2C19 (Homo sapiens) (UniProt P33261). The test is described as follows: qHTS Assay for Inhibitors and Substrates of Cytochrome P450 2C19 (AID 899). Further: potency means the concentration at half of the fitted maximal effect; nearly all actives have a fitted effect of over 60% in size. To be noted: recombinant CYP2C19, luciferin-H EGE luminescence; series mostly up to 57.1 µM. The procedure, abridged: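 5 nM human CYP2C19 with 10uM Luciferin-H EGE (at KM) in 50mM KPO4, compound preincubated 10 min at 37C, then NADPH regeneration for 60 min at 37C. Luciferin read by luminescence after detection reagent; normalized to 57uM ketoconazole as full inhibition.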

Test [15] concerns the target Ubiquitin carboxyl-terminal hydrolase 1 (Homo sapiens) (UniProt O94782). The experiment in a line: Inhibitors of USP1/UAF1: Pilot qHTS (AID 504865).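 Further: rhodamine fluorescence freed from ubiquitin-rhodamine substrate followed over time; top concentration of the series differs between compounds; on the % scale 0 is the no-effect control and ±100 the full control effect; nearly all actives have a fitted effect of over 35% in size.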 To be noted: purified USP1/UAF1, Ub-rhodamine cleavage fluorescence; series mostly up to 54.9 µM. The procedure, abridged:
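Kinetic fluorescence assay: 1nM USP1/UAF1, 15 min compound preincubation, then 150nM Ub-Rho; 480/540 nm.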

For test [16], the target named is Cytochrome P450 2D6 (Homo sapiens) (UniProt P10635). The experiment in a line: qHTS Assay for Inhibitors and Substrates of Cytochrome P450 2D6 (AID 891). Further: potency means the concentration at half of the fitted maximal effect; nearly all actives have a fitted effect of over 60% in size. The following applies: recombinant CYP2D6, luciferin-ME EGE luminescence; series mostly up to 57.1 µM. The procedure, abridged: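 Human CYP2D6 (5 nM) with 30 uM Luciferin-ME EGE (at Km) in 100 mM KPO4, compound preincubated 10 min, then NADPH regeneration system for 60 min at room temperature. Luciferin read by luminescence; normalized to 1.43 uM quinidine.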

Unmarked numbers belong to inactive results. Records with an inconclusive call do not appear. The source made the active and inactive calls. Unless noted, the call rests on the fitted dose curve; in most records, active means well fitted curve in the direction sought with a large enough effect; inconclusive means small, poorly fitted or top-dose-only effect, or another doubt; inactive means no such curve, though single readings can be large; an effect the other way counts as inactive or inconclusive.

Lysosomal acid glucosylceramidase (Homo sapiens), sequence (P04062 whole entry, looked up): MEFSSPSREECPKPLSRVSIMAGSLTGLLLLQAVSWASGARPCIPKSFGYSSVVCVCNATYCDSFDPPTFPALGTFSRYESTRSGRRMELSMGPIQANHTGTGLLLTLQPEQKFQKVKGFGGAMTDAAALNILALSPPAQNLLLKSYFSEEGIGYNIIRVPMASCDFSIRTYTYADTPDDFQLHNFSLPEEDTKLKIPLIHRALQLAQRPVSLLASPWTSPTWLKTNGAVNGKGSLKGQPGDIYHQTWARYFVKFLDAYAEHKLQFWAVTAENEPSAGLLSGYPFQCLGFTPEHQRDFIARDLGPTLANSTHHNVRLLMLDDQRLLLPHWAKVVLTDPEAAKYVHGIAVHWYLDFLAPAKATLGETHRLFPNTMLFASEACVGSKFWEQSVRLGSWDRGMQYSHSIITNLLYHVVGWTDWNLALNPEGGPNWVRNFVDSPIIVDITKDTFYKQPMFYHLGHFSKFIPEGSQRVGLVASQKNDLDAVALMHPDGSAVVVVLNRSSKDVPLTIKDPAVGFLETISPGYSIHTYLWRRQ
Glucocorticoid receptor (Homo sapiens), sequence (P04150 whole entry, looked up): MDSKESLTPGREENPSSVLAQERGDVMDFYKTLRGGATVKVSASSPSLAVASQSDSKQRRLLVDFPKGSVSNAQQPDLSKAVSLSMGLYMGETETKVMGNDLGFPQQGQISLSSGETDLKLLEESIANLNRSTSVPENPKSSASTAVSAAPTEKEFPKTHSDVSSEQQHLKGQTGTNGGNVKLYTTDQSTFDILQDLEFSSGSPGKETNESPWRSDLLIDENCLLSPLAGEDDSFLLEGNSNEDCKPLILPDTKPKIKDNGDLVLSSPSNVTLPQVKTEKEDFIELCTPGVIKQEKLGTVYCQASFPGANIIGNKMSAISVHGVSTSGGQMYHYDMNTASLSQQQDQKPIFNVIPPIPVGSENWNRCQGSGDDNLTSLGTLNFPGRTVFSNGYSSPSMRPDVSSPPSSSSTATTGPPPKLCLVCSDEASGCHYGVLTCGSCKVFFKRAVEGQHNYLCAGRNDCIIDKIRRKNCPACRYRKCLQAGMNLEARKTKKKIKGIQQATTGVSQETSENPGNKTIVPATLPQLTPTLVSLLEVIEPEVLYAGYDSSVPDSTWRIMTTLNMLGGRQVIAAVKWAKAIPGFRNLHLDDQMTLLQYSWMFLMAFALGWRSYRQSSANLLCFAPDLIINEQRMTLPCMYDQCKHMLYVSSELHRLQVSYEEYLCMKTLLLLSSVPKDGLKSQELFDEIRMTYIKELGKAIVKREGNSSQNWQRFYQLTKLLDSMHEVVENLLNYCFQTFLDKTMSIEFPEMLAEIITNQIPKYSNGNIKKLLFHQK
3',5'-cyclic-AMP phosphodiesterase 4B (Homo sapiens), sequence (Q07343 whole entry, looked up): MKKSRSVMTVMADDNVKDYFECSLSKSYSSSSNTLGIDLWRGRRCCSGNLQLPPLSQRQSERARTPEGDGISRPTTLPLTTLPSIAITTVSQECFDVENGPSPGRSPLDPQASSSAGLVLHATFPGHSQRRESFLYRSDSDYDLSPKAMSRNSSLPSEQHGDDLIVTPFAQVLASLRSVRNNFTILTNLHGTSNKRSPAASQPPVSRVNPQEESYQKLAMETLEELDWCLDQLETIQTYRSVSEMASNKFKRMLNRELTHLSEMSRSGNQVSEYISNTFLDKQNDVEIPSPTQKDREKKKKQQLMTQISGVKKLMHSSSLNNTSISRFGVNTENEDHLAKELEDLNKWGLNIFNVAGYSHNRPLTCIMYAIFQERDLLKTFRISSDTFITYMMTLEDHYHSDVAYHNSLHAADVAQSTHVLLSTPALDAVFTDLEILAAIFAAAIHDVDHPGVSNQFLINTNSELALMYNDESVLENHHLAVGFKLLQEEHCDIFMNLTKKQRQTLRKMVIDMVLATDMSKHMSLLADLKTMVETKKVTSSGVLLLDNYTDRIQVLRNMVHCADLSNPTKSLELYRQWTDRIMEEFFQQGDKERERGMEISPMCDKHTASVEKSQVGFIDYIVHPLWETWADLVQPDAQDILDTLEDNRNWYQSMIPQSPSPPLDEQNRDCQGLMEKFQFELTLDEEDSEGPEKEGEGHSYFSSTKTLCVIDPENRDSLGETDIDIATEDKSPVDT
Cytochrome P450 3A4 (Homo sapiens), sequence (P08684 whole entry, looked up): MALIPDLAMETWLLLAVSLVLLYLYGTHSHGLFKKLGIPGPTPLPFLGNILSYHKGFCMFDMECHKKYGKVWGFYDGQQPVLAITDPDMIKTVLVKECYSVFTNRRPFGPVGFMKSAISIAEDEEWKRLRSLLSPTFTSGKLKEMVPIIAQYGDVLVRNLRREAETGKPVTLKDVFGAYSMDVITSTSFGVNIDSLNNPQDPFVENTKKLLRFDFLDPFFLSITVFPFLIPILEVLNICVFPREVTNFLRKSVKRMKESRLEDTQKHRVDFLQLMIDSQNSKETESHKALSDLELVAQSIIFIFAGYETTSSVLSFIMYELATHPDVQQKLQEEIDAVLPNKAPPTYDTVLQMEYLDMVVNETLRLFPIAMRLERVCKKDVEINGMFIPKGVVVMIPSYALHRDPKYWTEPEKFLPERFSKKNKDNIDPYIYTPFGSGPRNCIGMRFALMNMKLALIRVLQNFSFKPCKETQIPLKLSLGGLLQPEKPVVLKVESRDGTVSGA
Dual specificity protein kinase CLK4 (Homo sapiens), sequence (Q9HAZ1 whole entry, looked up): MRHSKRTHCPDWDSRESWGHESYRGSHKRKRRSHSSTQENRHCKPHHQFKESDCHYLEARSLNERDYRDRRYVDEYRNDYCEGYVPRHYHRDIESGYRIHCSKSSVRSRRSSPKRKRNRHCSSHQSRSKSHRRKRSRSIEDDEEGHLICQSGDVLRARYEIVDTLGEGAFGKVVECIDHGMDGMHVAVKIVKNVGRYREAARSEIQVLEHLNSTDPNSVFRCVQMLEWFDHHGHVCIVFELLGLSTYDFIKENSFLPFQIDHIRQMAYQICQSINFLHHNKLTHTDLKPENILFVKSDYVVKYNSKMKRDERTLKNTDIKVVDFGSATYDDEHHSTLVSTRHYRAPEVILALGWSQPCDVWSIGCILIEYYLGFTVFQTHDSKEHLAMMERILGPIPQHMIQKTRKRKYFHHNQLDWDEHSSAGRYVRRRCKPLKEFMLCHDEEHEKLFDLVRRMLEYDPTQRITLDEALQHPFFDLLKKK
Ubiquitin carboxyl-terminal hydrolase 1 (Homo sapiens), sequence (O94782 whole entry, looked up): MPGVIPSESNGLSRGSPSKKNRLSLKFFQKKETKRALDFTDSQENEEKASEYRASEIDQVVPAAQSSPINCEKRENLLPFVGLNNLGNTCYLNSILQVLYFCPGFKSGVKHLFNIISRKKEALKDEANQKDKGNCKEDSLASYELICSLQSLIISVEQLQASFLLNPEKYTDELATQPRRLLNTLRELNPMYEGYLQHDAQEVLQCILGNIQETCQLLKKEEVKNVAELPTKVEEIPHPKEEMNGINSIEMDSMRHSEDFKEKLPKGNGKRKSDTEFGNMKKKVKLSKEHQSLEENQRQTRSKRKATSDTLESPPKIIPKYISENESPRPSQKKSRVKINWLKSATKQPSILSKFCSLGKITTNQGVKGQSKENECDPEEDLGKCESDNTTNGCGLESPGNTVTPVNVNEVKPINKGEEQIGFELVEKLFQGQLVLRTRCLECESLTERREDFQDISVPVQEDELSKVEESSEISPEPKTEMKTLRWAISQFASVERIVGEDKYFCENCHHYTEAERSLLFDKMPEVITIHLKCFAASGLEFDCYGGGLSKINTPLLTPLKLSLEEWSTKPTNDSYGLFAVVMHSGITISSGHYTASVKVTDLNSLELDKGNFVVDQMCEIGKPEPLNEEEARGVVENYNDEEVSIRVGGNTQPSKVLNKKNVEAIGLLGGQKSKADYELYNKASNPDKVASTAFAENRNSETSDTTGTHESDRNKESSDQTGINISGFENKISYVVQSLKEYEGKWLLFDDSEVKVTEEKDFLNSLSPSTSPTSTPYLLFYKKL
Cytochrome P450 1A2 (Homo sapiens), sequence (P05177 whole entry, looked up): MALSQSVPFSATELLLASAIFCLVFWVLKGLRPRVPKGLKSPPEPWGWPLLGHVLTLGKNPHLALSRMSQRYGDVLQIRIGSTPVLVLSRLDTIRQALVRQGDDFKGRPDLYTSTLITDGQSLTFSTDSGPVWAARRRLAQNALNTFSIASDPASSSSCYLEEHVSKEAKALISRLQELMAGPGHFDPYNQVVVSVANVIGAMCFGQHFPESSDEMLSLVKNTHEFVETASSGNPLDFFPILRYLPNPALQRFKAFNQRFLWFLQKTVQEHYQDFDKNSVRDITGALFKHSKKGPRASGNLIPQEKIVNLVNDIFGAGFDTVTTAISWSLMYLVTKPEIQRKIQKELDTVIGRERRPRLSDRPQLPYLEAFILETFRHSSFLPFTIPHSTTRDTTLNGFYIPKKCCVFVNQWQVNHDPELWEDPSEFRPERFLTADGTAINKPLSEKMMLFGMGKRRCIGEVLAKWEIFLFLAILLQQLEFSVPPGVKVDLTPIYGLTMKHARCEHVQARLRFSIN
Cytochrome P450 2C19 (Homo sapiens), sequence (P33261 whole entry, looked up): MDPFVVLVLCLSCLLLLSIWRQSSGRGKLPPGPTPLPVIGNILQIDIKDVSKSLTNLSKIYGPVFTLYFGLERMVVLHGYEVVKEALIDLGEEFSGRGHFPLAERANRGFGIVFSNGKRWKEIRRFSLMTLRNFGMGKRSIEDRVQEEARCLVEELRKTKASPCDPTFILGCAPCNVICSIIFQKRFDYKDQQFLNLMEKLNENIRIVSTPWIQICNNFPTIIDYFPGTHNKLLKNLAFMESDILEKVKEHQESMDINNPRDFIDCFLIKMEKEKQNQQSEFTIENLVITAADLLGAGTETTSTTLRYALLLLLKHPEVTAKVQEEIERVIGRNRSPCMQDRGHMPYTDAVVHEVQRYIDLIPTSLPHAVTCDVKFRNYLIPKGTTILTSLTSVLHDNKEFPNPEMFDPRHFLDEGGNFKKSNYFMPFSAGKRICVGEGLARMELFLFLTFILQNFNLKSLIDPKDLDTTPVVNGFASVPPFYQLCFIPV

Consider `Cc1noc(C)c1-c1nccc(NCc2ccccc2)n1`, for which the Potency in [1] is more than 2.29 µM; in test [3], 0.794 µM (active); in test [6] it was more than 46 µM; in test [7] it was more than 46 µM; in test [10], 5.01 µM (active). Besides, the figures for the activity change, negative = inhibition in test [2] and in [4] were 0.193% and -7.38%, respectively. The activity, negative = inhibition in test [5] is -0.39%. The Potency entry in [8], in [9], in [11] and in test [12] was “inactive” in each case. The result in test [13] was inactive.

Turning to `O=c1c(-c2cccs2)nc2cncnc2n1-c1ccccc1`, the Potency was more than 11.4 µM in test [1]; 12.6 µM (active) in [3]; more than 9.22 µM in test [6]; more than 46 µM in [7]; 6.31 µM (active) in [14]. Also, the activity change, negative = inhibition in [2] is -11.2%; in [4] it was -9.03%. Also, the activity, negative = inhibition in [5] was -0.182%. The Potency result in test [8], in [11], in test [12] and in test [15] was “inactive” each time. For the same compound, the result in test [13] was inactive.

Turning to `N#Cc1ccccc1-c1ccc2ncnc(NCCN3CCOCC3)c2c1`, the Potency in test [1] is more than 11.4 µM; in test [3], 10 µM (active); in test [6], more than 46 µM; in [7] it was more than 46 µM. Besides, the activity change, negative = inhibition in test [2] was 1.67%. In addition, the activity, negative = inhibition in test [5] is 0.199%. Further, the Potency entry in test [8], in test [9], in test [11], in test [12] and in test [15] was “inactive” throughout. In addition, the result in test [13] was inactive.

For `N#Cc1cccc(-c2cncnc2NCCc2cnc[nH]2)c1`, the Potency in test [1] is more than 11.4 µM; in test [6], more than 46 µM; in test [7], more than 46 µM. Also, the values for the activity change, negative = inhibition in test [2] and in test [4] were -12% and 4.36%, respectively. Also, the activity, negative = inhibition in test [5] was -1.18%. Also, the Potency result in [8], in test [9], in test [12] and in test [15] was “inactive” throughout. Further, the outcome in [13] was inactive.

On to `CN(C)c1nc(-c2ccccc2C(F)(F)F)nc2ccccc12`, for which the Potency is more than 11.4 µM in [1], 0.251 µM (active) in test [3], more than 46 µM in test [6] and more than 46 µM in [7]. Moreover, the activity change, negative = inhibition in test [4] was 0.537%. Besides, the activity, negative = inhibition in test [5] is 7.02%. Also, the Potency result in [8], in test [9], in test [12] and in test [15] was “inactive” throughout. For the same compound, the outcome in [13] was inactive.

`c1ccc(CNc2ccnc(-c3cccnc3)n2)cc1`: the Potency in test [1] is more than 11.4 µM; in test [3], 0.251 µM (active); in [6] it was more than 46 µM; in test [7] it was more than 46 µM; in test [10], 0.631 µM (active); in [16], 1.26 µM (active). Also, in test [14], the Potency is 2.51 µM (active). Besides, the activity change, negative = inhibition was -10.3% in [2] and 7.79% in test [4]. Also, the Potency result in test [8], in [11], in test [12] and in [15] was “inactive” in each case. Besides, the outcome in [13] was inactive.

`COc1ccc(-c2nc3cnc(N4CCOCC4)nc3n(Cc3cccs3)c2=O)cc1`: the Potency in test [1] is more than 11.4 µM; in [3] it was 2.51 µM (active); in [6], more than 9.22 µM; in test [7], more than 46 µM; in test [9], 1.58 µM (active). Also, the figures for the activity change, negative = inhibition in [2] and in [4] were 12.3% and -2.31%, respectively. The Potency entry in [8], in test [12] and in test [15] was “inactive” throughout. Further, the result in test [13] was inactive.
